An excerpt weighted towards active compounds, which were near 4.2% of everything screened.
Tau fil binding – binds recombinant human tau filaments. P10636. recombinant tau filaments, thioflavin S fluorescence, 15 h; filaments grown with octadecylsulfate alongside compound. Potency, µM (highest dose often 57.1 µM), for inactives: at the top dose activity change, negative = inhibition. 71,000 compounds, 2% hits. AID 596;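 further: potency means the concentration at half of the fitted maximal effect; on the % scale 0 is the no-effect control and ±100 the full control effect; actives lower thioflavin S fluorescence by blocking filaments or displacing dye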
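Tau 2 uM in ThS buffer dispensed; compound added; 60 uM ODS added (finals 1 uM tau, 30 uM ODS); 15 h 37 C; fluor ex450/em510.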
ALOX15 inhib – blocks human 15-lipoxygenase activity. Potency, µM (doses to about 57.1 µM), for inactives: at the top dose activity change, negative = inhibition, actives largely listed as inhibitors. purified 15hLO-1, xylenol orange hydroperoxide absorbance. 74,000 compounds, 1.4% hits. P16050; further: potency means the concentration at half of the fitted maximal effect; on the % scale 0 is the no-effect control and ±100 the full control effect; nearly all actives have a fitted effect of over 55% in size
Target sequence (P16050 whole entry, looked up): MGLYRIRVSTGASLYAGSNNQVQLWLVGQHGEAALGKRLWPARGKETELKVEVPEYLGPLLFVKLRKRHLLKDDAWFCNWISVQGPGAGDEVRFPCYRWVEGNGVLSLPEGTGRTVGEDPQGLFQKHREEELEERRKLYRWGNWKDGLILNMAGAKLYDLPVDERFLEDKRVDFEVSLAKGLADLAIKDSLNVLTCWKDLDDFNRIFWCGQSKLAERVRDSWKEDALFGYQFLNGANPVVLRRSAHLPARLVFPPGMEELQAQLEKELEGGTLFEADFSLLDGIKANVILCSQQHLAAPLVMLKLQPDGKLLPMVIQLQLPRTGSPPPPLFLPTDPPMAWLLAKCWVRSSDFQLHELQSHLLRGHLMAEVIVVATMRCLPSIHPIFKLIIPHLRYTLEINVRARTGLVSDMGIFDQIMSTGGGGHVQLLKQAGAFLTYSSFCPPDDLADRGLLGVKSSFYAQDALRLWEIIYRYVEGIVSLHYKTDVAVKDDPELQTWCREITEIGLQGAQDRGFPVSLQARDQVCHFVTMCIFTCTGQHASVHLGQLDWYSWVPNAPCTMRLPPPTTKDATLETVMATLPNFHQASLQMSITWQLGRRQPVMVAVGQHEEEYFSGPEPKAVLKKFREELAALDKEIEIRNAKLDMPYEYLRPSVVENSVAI
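40 nM 15hLO-1 + cpd, 15 min RT; start w/ 50 uM AA (final), 6 min RT; stop/detect w/ 200 uM XO + 300 uM Fe(II) in 50 mM H2SO4, 30 min; A573/A405. Buffer 25 mM Hepes pH 7.5, 0.01% Triton X-100. No-enzyme wells as negative control.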
YjeE inh – displaces an ADP probe from E. coli YjeE (TsaE); purified YjeE enzyme, qHTS inhibition assay; Potency, µM; P0AF67; 71,000 compounds, 0.05% hits; AID 605
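Purified YjeE (10 uM) with BODIPY Texas Red-labeled ADP probe (2 uM); compounds pin-transferred, 15 min at room temperature. Binding inhibition read as decreased fluorescence polarization; ADP titration as control.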
Hsp90 Hop PPI – changes Hsp90-Hop TPR2A binding signal, up or down | 71,000 compounds, 0.44% hits | AID 595 | Potency, µM (doses to about 57 µM), inactives show at the highest dose activity change, negative = inhibition | AlphaScreen TPR2A-His6 binding biotin-Hsp90 C-terminal peptide; active means well fitted curve in either direction with a large enough effect; inconclusive means small, poorly fitted or top-dose-only effect, or another doubt; further: potency means the concentration at half of the fitted maximal effect; on the % scale 0 is the no-effect control and ±100 the full control effect
DNA Pol III inh – inhibitors of bacterial DNA polymerase III holoenzyme. reconstituted DNA polymerase III holoenzyme replication, biochemical. Potency, µM (top dose mostly 57.1 µM), for the others: at the top dose activity change, negative = inhibition. 71,000 compounds, 0.25% hits. AID 603; further: potency means the concentration at half of the fitted maximal effect; on the % scale 0 is the no-effect control and ±100 the full control effect
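Reconstituted *E. coli* holoenzyme (0.35 nM Pol III, 1 nM beta, 154 nM SSB, 2 nM primase) was preincubated with compound for 15 min at RT. Synthesis on 1.4 nM ssM13Gori ran 35 min, then was stopped with PicoGreen/EDTA and read as dsDNA fluorescence.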
ERK AVP block – blocks ERK signaling stimulated by vasopressin; AID 995; 72,000 compounds, 0.99% hits; Potency, µM (titrated, usually from 57.5 µM), for the others: top-dose activity, negative = inhibition, usual class: inhibitors; HEK293-V1b, vasopressin-stimulated pERK AlphaScreen; further: potency means the concentration at half of the fitted maximal effect; on the % scale 0 is the no-effect control and ±100 the full control effect; nearly all actives have a fitted effect of over 55% in size
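qHTS, compounds titrated on V1b-expressing HEK293 cells. Preincubation 30 min at 37C, vasopressin 25 nM for 5 min, lysis 10 min, bead incubation 5 hr at room temperature.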
* = called active by the depositor; i = inactive; ? = inconclusive; . = no result shown; ! = not active in a repeat; [ ] = remark or other dose. Unless noted, the call rests on the fitted dose curve; in most records, active means well fitted curve in the direction sought with a large enough effect; inconclusive means small, poorly fitted or top-dose-only effect, or another doubt; inactive means no such curve, though single readings can be large; an effect the other way counts as inactive or inconclusive.

SMILES	Tau fil binding	ALOX15 inhib	YjeE inh	Hsp90 Hop PPI	DNA Pol III inh	ERK AVP block
Cn1c(=O)oc2cc(S(=O)(=O)Nc3ccc4c(c3)OCO4)ccc21	20µM*	7%	i	-26%	-4%	-26%
Cn1c(-c2ccccc2)cc2c3no[n+]([O-])c3ccc21	10µM*	-3%	i	-13%	-1%	-33%
CC1=C(C#N)c2nc(N)c(C#N)c(C)c2/C1=C\c1ccccc1	-7%	40µM*	i	-21%	-6%	?
c1ccc(-c2nc3nc4ccccc4nc3n2Cc2ccco2)cc1	13µM*	-13%	i	0%	-6%	-5%
COc1ccc(C2C(C(C)=O)=C(C)N=c3s/c(=C\c4ccc5c(c4)OCO5)c(=O)n32)c(OC)c1 (stereo not drawn)	4µM*	-5%	i	-30%	6%	-21%
Cc1cc(Nc2ccccc2)nc(-c2ccccc2O)n1	32%	-20%	i	?	-2%	32µM*
N=c1c(C(=O)NCc2ccc(F)cc2)cc2c(=O)n3ccccc3nc2n1CC1CCCO1 (stereo not drawn)	3.2µM*	-14%	i	-2%	-3%	-10%
Cc1cc2oc(C(=O)Nc3c(C)n(C)n(-c4ccccc4)c3=O)c(C)c2cc1C	-1%	4%	i	-8%	-6%	?
Cc1c(C(=O)OCC(C)C)[nH]c2c1C(=O)CC(c1ccco1)C2 (stereo not drawn)	70%	-24%	i	-1%	-2%	?
Nc1c2c(nc3ccccc13)CCCC2	44%	13µM*!	i	-3%	-10%	9%
Oc1ccc(-c2nc(-c3ccc(F)cc3)c(-c3ccncc3)[nH]2)cc1	?	?	i	-9%	-2%	7.9µM*
N#CCCN1CCN(Cc2cc(-c3ccccc3)ccc2O)CC1	7%	-4%	i	-8%	-6%	24%
O=C(c1oc2ccccc2c1CSCc1ccccc1)N1CCN(c2ncccn2)CC1	24%	?	i	9%	?	5µM*
CCc1ccc(NC(=O)c2ccc3c(c2)C(=O)N(Cc2ccco2)C3=O)cc1	25µM*	-14%	i	-4%[2.3 µM]	-2%	?
CCn1c2ccccc2c2nnc(SCC(=O)c3ccccc3)nc21	95%	5%	i	2%	0%	20µM*
CCC(c1nnc(SCC(=O)Nc2ccc(C(=O)Nc3ccccc3OC)cc2)o1)N(C)C (stereo not drawn)	20µM*	19%	i	-9%	-2%	13%
C=CCn1c(COC)nnc1SCC(=O)c1ccc(F)cc1	-2%	-14%	i	-5%	1%	1%
CCOc1ccccc1NC(=O)CC1Nc2ccccc2NC1=O (stereo not drawn)	-29%	-3%	i	-9%	-7%	-6%
N#CC1=C(N)SC(N)=C(C#N)C1c1cccc(Oc2ccccc2)c1	-4%	5µM*	i	-5%	-2%	-16%
O=C(CNCc1ccco1)Nc1ccccc1-n1cccc1	1%	12%	i	-3%	-1%	20%
O=C1CCCN1CC(CN1CCOCC1)Sc1nnnn1-c1ccccc1 (stereo not drawn)	7%	4%	i	-2%	2%	-11%
O=C(Cn1cc2c(n1)CCCCC2)Nc1ccc(F)cc1F	-8%	-1%	i	2%	-5%	-25%
COc1ccc(F)cc1S(=O)(=O)NC1CCCCCC1	-9%	-2%	i	1%	-2%	-2%
Cc1c(C(=O)OC2CCCC2)[nH]c2c1C(=O)CC(c1ccco1)C2 (stereo not drawn)	69%	-10%	i	-2%	-2%	25µM*
NC1=NC(S)C2N=CN=C2N1 (stereo not drawn)	-11%	?	i	-3%	3%	4%
SMILES	Tau fil binding	ALOX15 inhib	YjeE inh	Hsp90 Hop PPI	DNA Pol III inh	ERK AVP block
Cc1ccc(C)c(-c2nc3ccc(N)cc3[nH]2)c1	-29%	3%	i	-4%	-2%	21%
Cc1ccc(CNC(=O)CCS(=O)(=O)c2cccc3nsnc23)cc1	-6%	12%	i	-4%	1%	7%
CC(=O)NCCNc1nc(-c2c(C)noc2C)nc2ccccc12	0%	-2%	i	-2%	-6%	-10%
CCCn1c(-c2ccc(F)cc2)nc2c(NCCCCN3CCCC3)nc(C)nc21	39%	11%	i	-8%	-5%	-1%
O=C(O)c1ccccc1/C=N\N=C1c2ccccc2-c2ccccc21	-13%[11.4 µM]	5%[11.4 µM]	i	-7%[11 µM]	-10%[11.4 µM]	-20%[11.5 µM]
Nc1c2c(nc3ccccc13)CCC[C@H]2O	0%	3%	i	2%	-3%	2%
CCN(CC)c1ccc(/C=N/n2c(C)cc(C)cc2=O)cc1	5%[11.4 µM]	2%[11.4 µM]	i	-8%[11 µM]	4%[11.4 µM]	?
c1nc(N2CCN(Cc3ccc4c(c3)OCO4)CC2)c2[nH]cnc2n1	-3%	-6%	i	3%	1%	.
O=C1c2ccccc2C(Nc2ccc3c(c2)OCO3)N1Cc1ccc2c(c1)OCO2 (stereo not drawn)	10µM*	-30%	i	-8%[2.3 µM]	-7%	2%
CCOC(=O)N1CCN(c2nc3ccccc3nc2C(C#N)S(=O)(=O)c2ccc(C)cc2)CC1 (stereo not drawn)	17%	-15%	i	-2%	-11%	0%
CC1=CC(C)(C)N(C(=O)c2ccccc2)c2ccccc21	1%	-30%	i	?	-1%	61%
CCN1CCCC1CNC(=O)Cn1cc2c(n1)CCC(C)C2 (stereo not drawn)	0%	-3%	i	-1%	0%	-9%
CC(=O)Nc1cccc(NC(=O)C2CCCN2C(=O)Nc2ccccc2C)c1 (stereo not drawn)	3%	3%	i	-1%	0%	5%
Clc1ccc(OCc2nnc(SCc3nc4ccccc4[nH]3)n2Cc2ccco2)cc1	4%	1%	i	-10%	3%	20µM*
COc1ccc(C(=O)Nc2ccccc2C(=O)NCc2ccco2)cc1OC	6%	0%	i	-6%	4%	-28%
CC(=O)Nc1nc(CC(C)C)cc(-c2ccco2)c1C#N	12%	-10%	i	?	-4%	12%
COc1cc(S(=O)(=O)N2CCOCC2)cc(C(=O)c2nccn2C)c1OC	-6%	6%	i	-2%	0%	15%
CCOC(=O)c1cc2c(ccn2C)n1Cc1ccccc1C	-17%	-15%	i	-14%	-7%	-28%
O=S1(=O)Nc2c(ccc3cccnc23)-c2ccccc21	-11%	21%	i	3.2µM*	-24%	21%
Cc1ccc(-c2cc(-c3ccccc3Cl)c(C#N)c(N)n2)o1	13µM*	7.9µM*	i	-8%	-4%	5%
CC#C[C@@]1(O)CC[C@H]2[C@@H]3CCC4=CC(=O)CCC4=C3[C@H](c3ccc(N(C)C)cc3)C[C@]21C	-28%[25.6 µM]	-12%[25.6 µM]	i	?	8%[25.6 µM]	-12%[25.7 µM]
O=Nc1ccc(NO)cc1	-29%	-3%	i	-3%	-13%	7%
CN1C=CC=C/C1=C1\SC(=S)N(C2CCCCC2)C1=O	4µM*	-24%[11.4 µM]	i	?	-5%[11.4 µM]	?

Screens from PubChem BioAssay.
